Measured values from paper PMC13494018.

B1: design_616_e8336982-fa4d-4d7c-b06f-9007953e1994_1400_dldesign_0_cycle1_af2pred (protein)
chain: AAAAVAIADKTIAALARQARRLAEEAIRDPDPERARRLVESAEELVRVAEDIAEAMGASPEAKEAVRRAREEVERAREVVER
B2: design_616_e8336982-fa4d-4d7c-b06f-9007953e1994_1227_dldesign_0_cycle1_af2pred (protein)
chain: SSGAQLVTTAGAVILAQVPPAAHPYVEAATAAGVAEGVEAFLSGLQEARKALSPEDAAVLLAATTAGLAAGAKAVIA
B3: design_616_e8336982-fa4d-4d7c-b06f-9007953e1994_1745_dldesign_0_cycle1_af2pred (protein)
chain: APLEAVAKEAAEIAAKELPEASLEDALLVAEALLNPEKAKEYFAEVKKRLSPEDAARLFQTVGKAFSQLSLKLQAALAA
B4: design_616_e8336982-fa4d-4d7c-b06f-9007953e1994_1719_dldesign_0_cycle1_af2pred (protein)
chain: AEAAGKAAAAAIELSREMLRIAREAGNEEVIAIAQRATAAFNQAMLDKKAGIERLKEVAKEAEELPEGKPVAELVKKAIKAFEA
B5: design_616_e8336982-fa4d-4d7c-b06f-9007953e1994_392_dldesign_0_cycle1_af2pred (protein)
chain: AEAYQKALATAEKLLAQGQAGLADPSNAEALEKGAQGYFLLAALYPEKREEYVAKGEALYKKAEEARAAQAA
B6: design_616_e8336982-fa4d-4d7c-b06f-9007953e1994_824_dldesign_0_cycle1_af2pred (protein)
chain: DDLERGRELAEEVARVIREGTPEEAKRAIEEAAERLAELSAGAALLAGSLMVREAAKVPGGEELTAHIRAELLRVLRAKIAAA
B7: design_616_e8336982-fa4d-4d7c-b06f-9007953e1994_1282_dldesign_0_cycle1_af2pred (protein)
chain: AAALEVTRRTIFAMADHAYKSENLETAKAIMKTLGQIAVAAGEEVLKEAREYIEKLAKESTEEKAKALLEGFEEGVAEAKA
B8: design_616_e8336982-fa4d-4d7c-b06f-9007953e1994_1403_dldesign_0_cycle1_af2pred (protein)
chain: GAARAAELQGKADYLLAKSYADAALKSPDPEKAAELLKKAKEYAERALEDPVGAPYGEKALKYIEEVEKAL
B9: design_616_e8336982-fa4d-4d7c-b06f-9007953e1994_606_dldesign_0_cycle1_af2pred (protein)
chain: SPLAQAQADLLRRTLAALRRSVERAEELAREDPEAGAARLRALAQSAEVVLEAARGLAAQDPALGAETVAAAREVLERAREAEERAR
B10: design_616_e8336982-fa4d-4d7c-b06f-9007953e1994_719_dldesign_0_cycle1_af2pred (protein)
chain: PTPVEVAEAAAQATIKTAKRQVEEAKRLLKEGKAEEALRLAESAIQNAEIAKDLAENNPEKKEELKKQAEEVKKEAEEVKEEAEKKL
B11: design_616_e8336982-fa4d-4d7c-b06f-9007953e1994_1297_dldesign_0_cycle1_af2pred (protein)
chain: DPTAEAAARSAEARALRERGAAAGPEAAAVAEAAALAAQRANYYYLISYGDPSAAEAAAKAAEAEAEARELRAELEKLLAEAE
B12: design_616_e8336982-fa4d-4d7c-b06f-9007953e1994_1283_dldesign_0_cycle1_af2pred (protein)
chain: AAAAAAAAAARAALRAELLALAEEGAKKVLAGEISLGEAVKAIMEAGAADPEAANEAAAYLIRTVMQATQAA
B13: design_616_e8336982-fa4d-4d7c-b06f-9007953e1994_1581_dldesign_0_cycle1_af2pred (protein)
chain: EEARREELARKAEEKAEEIAKRLAKEGKSVEEIVEEAERYAKELLRPESEEVREEAAGRAANAAVRAYAKVSLELSA
B14: design_616_e8336982-fa4d-4d7c-b06f-9007953e1994_787_dldesign_0_cycle1_af2pred (protein)
chain: VAAAISAATSTAVELLRAAAGATPEQRAEAHALAAEVNRAAVAAAADPSALPATRAELERARARLEAVRAALA
B15: design_616_e8336982-fa4d-4d7c-b06f-9007953e1994_767_dldesign_0_cycle1_af2pred (protein)
chain: AAAREAAVEAAKKQLEELKKKAEELLAYLKANPAASPEEKQKVLEESTKIISQASELAEAYPEVAEQAREAMSAAAKAAILAQKLL
B16: design_616_e8336982-fa4d-4d7c-b06f-9007953e1994_692_dldesign_0_cycle1_af2pred (protein)
chain: MSEAERLAARGLALARHAALLVGLAVGPEEARRLYAAVAAAAADPAALIEVTTEVLELAKEKAALVPQALTTAREALELLTRARELA
B17: design_616_e8336982-fa4d-4d7c-b06f-9007953e1994_1084_dldesign_0_cycle1_af2pred (protein)
chain: MTVDERLWETTEKLVELIEQVAASAPAFPKEGAIRTIKGLAANAKLAAEAALKAGASPEVTKAAAEKVEKAAKAALAKVE
B18: design_616_e8336982-fa4d-4d7c-b06f-9007953e1994_1780_dldesign_0_cycle1_af2pred (protein)
chain: MASLAQGVINMVRSLAELAIKASPEEAAKLAAEAADIAIAGGEQFGAETAEEAAKILEEAAKAKPEVAPYAERVKKKLKEL
B19: design_616_e8336982-fa4d-4d7c-b06f-9007953e1994_396_dldesign_0_cycle1_af2pred (protein)
chain: GMAELLAELREAEARTTALELMFQAGKNIHPGVAAQGLEAARRLRELAERVADAISPEERARYLAAAERTEELAA
B20: design_616_e8336982-fa4d-4d7c-b06f-9007953e1994_1901_dldesign_0_cycle1_af2pred (protein)
chain: AAAARAAAAALAAEAIAAAAAAVAADPAAAAIIHAQAERARGGDAATAVRAAQAAGVLAAVLAGDEALAAAVTRRAAALLAA
B21: design_616_e8336982-fa4d-4d7c-b06f-9007953e1994_1205_dldesign_0_cycle1_af2pred (protein)
chain: DQAQAKAVAIKTVEGMLKKMKQLKEEAEKNAADPSIAIPKAEAIKQLAEVSMAILKAAGLDQETIDKYEKEAKALKEAAEKAAKKAKE
B22: design_616_e8336982-fa4d-4d7c-b06f-9007953e1994_1848_dldesign_0_cycle1_af2pred (protein)
chain: GMAEKEKEYEEKLKEYKAKAKEAAKLTVEDPEAGAKKFKEIIEKAAKDFPERAKEIEEELLKVYREALAAAARAAIAAARA
B23: design_616_e8336982-fa4d-4d7c-b06f-9007953e1994_543_dldesign_0_cycle1_af2pred (protein)
chain: MEEAIAELNKAFAALNAAARTTDAATAQENAKKAIEYAKAAAKAAGEAMAPAAKGIIEQAKEVAAAKAALAA
B24: design_616_e8336982-fa4d-4d7c-b06f-9007953e1994_756_dldesign_0_cycle1_af2pred (protein)
chain: SQAALDAAYNSAKAFAESAKRAAEKGDVQAAEAAYKSAKLAAESAKVIGAAAGEEAKKVAEKAEKIAEEAKKLVEKLKKEA
B25: design_616_e8336982-fa4d-4d7c-b06f-9007953e1994_1845_dldesign_0_cycle1_af2pred (protein)
chain: MEEEERKKKREKAEELLAKAKEHIEAAAKQGALGDGLKFATEVVREATELDPELGEEVAKRVQQLLAEQSRQAIA
B26: design_616_e8336982-fa4d-4d7c-b06f-9007953e1994_1883_dldesign_0_cycle1_af2pred (protein)
chain: NAEVAKLLGQIIDELQAAQAAAAAGDLKAAAKEAQKAAEAAGKIGDPEKGKELAAGAKADPSKAVEYARQALSIASAAAIKIAA
B27: design_616_e8336982-fa4d-4d7c-b06f-9007953e1994_528_dldesign_0_cycle1_af2pred (protein)
chain: SLLEAALAELRARFEAAKTATPAEAAALVRAAQGTLLTAAAQAGAPLEAMAAVSRVLGAAAETAATAPPEERAAALDAALAEVAALLA
B28: design_616_e8336982-fa4d-4d7c-b06f-9007953e1994_1040_dldesign_0_cycle1_af2pred (protein)
chain: MEEVLREVERQAESVEKLAQAVIDLAQNDPEAQAKAKELAEKAREARERALEEPETAEEQLKRLQELFEEARRLAAETSRRAIAAA
B29: design_616_e8336982-fa4d-4d7c-b06f-9007953e1994_1142_dldesign_0_cycle1_af2pred (protein)
chain: SAKAEAAKKEYEKAKKAAEEAKKVAKAAGDEAGAAAAKALEKSAENALRNGNLEMVKQVKEIAEAEKEIAEKKLK
B30: design_616_e8336982-fa4d-4d7c-b06f-9007953e1994_632_dldesign_0_cycle1_af2pred (protein)
chain: AAADTEKFKKATEHALKAVELAKEGKLEEAEKEAKKAEEEAKKIKDPVTKAGALALAKAARQVIESKAKE
B31: design_616_e8336982-fa4d-4d7c-b06f-9007953e1994_576_dldesign_0_cycle1_af2pred (protein)
chain: SPALELTKRVAEAMAAQARRAAEEDPALGRAQFENALQIAKQFNPEQGALFRAILEATRAEVEAALAAAA
B32: design_616_e8336982-fa4d-4d7c-b06f-9007953e1994_1415_dldesign_0_cycle1_af2pred (protein)
chain: AAAALAAAVAAAKEIAADLSPEDQAIVVTAAVLAVTGAGLGQAIELARAHPAISAAIMGAAARAQAAVLAAA
B33: design_616_e8336982-fa4d-4d7c-b06f-9007953e1994_1846_dldesign_0_cycle1_af2pred (protein)
chain: AQAEKEAAAAKAKRLLDQLKEFGALAVTAAAASAQQGQAYLAMARQLAANAKEEAKKTGEEGKELAAQAEATLAAAEAGVAAALAAA
B34: design_616_e8336982-fa4d-4d7c-b06f-9007953e1994_1398_dldesign_0_cycle1_af2pred (protein)
chain: PREEVERLEREVREARKRAEAATTVEQAGEAALEALEAEARARRLAEELRARGGDEELAERAERVAEEARAVFLFAAGKAIELAKA
B35: design_616_e8336982-fa4d-4d7c-b06f-9007953e1994_502_dldesign_0_cycle1_af2pred (protein)
chain: MTPEQLAAMERSVARIAEAGARAPTEEEFESAMTAALALAESFGRKAGAPELATARAREIVAKYRARRLA
B36: design_616_e8336982-fa4d-4d7c-b06f-9007953e1994_1969_dldesign_0_cycle1_af2pred (protein)
chain: GEEEKEKKKERFEEILKKAIEGKATKEEIEQAALDGVAYDGGEAVLALLKAYAEAKDPEVRKYLAQALALAARLTAAKLRA
B37: design_616_e8336982-fa4d-4d7c-b06f-9007953e1994_1495_dldesign_0_cycle1_af2pred (protein)
chain: SEAELAKKFEEGLKKVEEAKKYAKKVEAKDPEKGKKLKELAGEAANAVLRGYAIPEKAEEEWAKVEKIYEEAKKIAA
B38: design_616_e8336982-fa4d-4d7c-b06f-9007953e1994_1055_dldesign_0_cycle1_af2pred (protein)
chain: GAAEEARKKAEEALKKIEELKEKAKADPANAGAYALEAVKTAAEASRALREADPALEEEIDRLRQAAAEAIRAALATQTA

Target: CD276, Q5ZPR3
Sequence (Q5ZPR3 whole entry): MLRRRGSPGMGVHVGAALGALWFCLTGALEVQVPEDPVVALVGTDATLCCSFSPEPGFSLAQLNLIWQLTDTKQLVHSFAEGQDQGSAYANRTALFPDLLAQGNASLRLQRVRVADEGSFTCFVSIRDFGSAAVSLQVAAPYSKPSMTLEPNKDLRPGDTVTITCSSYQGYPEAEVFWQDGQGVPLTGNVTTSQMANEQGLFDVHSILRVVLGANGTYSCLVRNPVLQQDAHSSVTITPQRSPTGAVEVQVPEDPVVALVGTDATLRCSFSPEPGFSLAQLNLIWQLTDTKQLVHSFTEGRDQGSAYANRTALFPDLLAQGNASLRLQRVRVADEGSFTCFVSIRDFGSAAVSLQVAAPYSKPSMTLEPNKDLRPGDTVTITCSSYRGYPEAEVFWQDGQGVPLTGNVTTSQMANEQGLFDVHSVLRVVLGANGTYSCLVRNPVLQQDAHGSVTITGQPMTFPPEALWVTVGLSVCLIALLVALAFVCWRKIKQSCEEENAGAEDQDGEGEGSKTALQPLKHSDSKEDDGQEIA

Binder | binding in a display sort
B1 | not found (inactive)
B2 | not found (inactive)
B3 | not found (inactive)
B4 | not found (inactive)
B5 | not found (inactive)
B6 | not found (inactive)
B7 | not found (inactive)
B8 | not found (inactive)
B9 | binds (active)
B10 | not found (inactive)
B11 | not found (inactive)
B12 | not found (inactive)
B13 | not found (inactive)
B14 | not found (inactive)
B15 | not found (inactive)
B16 | not found (inactive)
B17 | not found (inactive)
B18 | not found (inactive)
B19 | not found (inactive)

Binder | binding in a display sort
B20 | not found (inactive)
B21 | not found (inactive)
B22 | not found (inactive)
B23 | not found (inactive)
B24 | not found (inactive)
B25 | not found (inactive)
B26 | not found (inactive)
B27 | not found (inactive)
B28 | not found (inactive)
B29 | not found (inactive)
B30 | not found (inactive)
B31 | not found (inactive)
B32 | not found (inactive)
B33 | not found (inactive)
B34 | not found (inactive)
B35 | not found (inactive)
B36 | not found (inactive)
B37 | not found (inactive)
B38 | not found (inactive)
